Common to all, as to conditions: mRNA level, 48 h; actives raise or lower the signal
Read-out in experiment [1]: ATP-citrate lyase (ACLY), ACLY (gene 47)
Nature of the experiment: LTEA_HepaRG_ACLY: Life Technologies and Expression Analysis (LTEA) Assay for ATP-citrate lyase (ACLY) using HepaRG (AID 2283466). A digest of the protocol: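 Differentiated HepaRG cells exposed 48 h in serum-free induction medium to eight half-log concentrations up to 100 uM in 0.5% DMSO, duplicates. Transcript measured by Fluidigm TaqMan qRT-PCR, normalized to ACTB, GAPDH, POLR2A; bidirectional fit versus DMSO.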

Read-out in experiment [2]: Peroxisomal acyl-coenzyme A oxidase 1 (ACOX1) gene, ACOX1 (gene 51)
The experiment is described as follows: LTEA_HepaRG_ACOX1: Life Technologies and Expression Analysis (LTEA) Assay for Peroxisomal acyl-coenzyme A oxidase 1 (ACOX1) gene using HepaRG (AID 2283467). A digest of the protocol:
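HepaRG cells, plated 48 h then switched to serum-free induction medium, were exposed in duplicate for 48 h to 8-point half-log concentrations up to 100 uM in 0.5% DMSO. ACOX1 mRNA was measured by qRT-PCR, normalized to ACTB/GAPDH/POLR2A, and fitted bidirectionally versus DMSO.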

Read-out in experiment [3]: Bcl-2 (BAD) gene, BAD (gene 572)
The experiment is described as follows: LTEA_HepaRG_BAD: Life Technologies and Expression Analysis (LTEA) Assay for Bcl-2 (BAD) gene using HepaRG (AID 2283469). A digest of the protocol:
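Differentiated HepaRG cells were exposed in duplicate in 0.5% DMSO for 48 h to eight-point half-log concentrations up to 100 uM. BAD mRNA was measured by Fluidigm TaqMan qRT-PCR, normalized to ACTB, GAPDH and POLR2A, and fitted bidirectionally against DMSO.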

Read-out in experiment [4]: Bcl-2 (BAX) gene, BAX (gene 581)
The experiment is described as follows: LTEA_HepaRG_BAX: Life Technologies and Expression Analysis (LTEA) Assay for Bcl-2 (BAX) gene using HepaRG (AID 2283470). A digest of the protocol: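 HepaRG (human liver), 48 h exposure, duplicate wells. 8-pt curve, half-log from 100 uM, 0.5% DMSO. BAX transcript by TaqMan qRT-PCR; ACTB/GAPDH/POLR2A normalization; gain or loss vs DMSO baseline.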

Read-out in experiment [5]: adenosine kinase (ADK) gene, ADK (gene 132)
Nature of the experiment: LTEA_HepaRG_ADK: Life Technologies and Expression Analysis (LTEA) Assay for adenosine kinase (ADK) gene using HepaRG (AID 2283471). A digest of the protocol: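 HepaRG (human liver), 48 h chemical exposure, 8-pt half-log series, top 100 uM, 0.5% DMSO vehicle. Readout: ADK mRNA by qRT-PCR vs housekeeping genes; bidirectional curve fit relative to DMSO baseline.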

Read-out in experiment [6]: Alpha-fetoprotein (AFP) gene, AFP (gene 174)
Nature of the experiment: LTEA_HepaRG_AFP: Life Technologies and Expression Analysis (LTEA) Assay for Alpha-fetoprotein (AFP) gene using HepaRG (AID 2283472). In outline:
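HepaRG, single lot; 48 h post-plating -> serum-free induction medium; cpd 8-pt, 100 uM top, half-log, 0.5% DMSO, duplicate, 48 h. RNA -> qRT-PCR AFP, norm ACTB/GAPDH/POLR2A. Bidirectional fit vs DMSO.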

Read-out in the next experiment: BCL2L11 (gene 10018)
The experiment is described as follows: LTEA_HepaRG_BCL2L11: Life Technologies and Expression Analysis (LTEA) Assay for Bcl-2 (BCL2L11) gene using HepaRG (AID 2283473). A digest of the protocol: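 Cells were plated, cultured 48 h, switched to serum-free induction medium, then dosed in duplicate for 48 h at eight half-log concentrations up to 100 uM. Lysates underwent RNA isolation and TaqMan qRT-PCR; gain or loss versus DMSO was fitted.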

Read-out in experiment [7]: Apolipoprotein A-V (APOA5) gene, APOA5 (gene 116519)
The experiment is described as follows: LTEA_HepaRG_APOA5: Life Technologies and Expression Analysis (LTEA) Assay for Apolipoprotein A-V (APOA5) gene using HepaRG (AID 2283474). A digest of the protocol:
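Human liver HepaRG cells are treated 48 h with test chemicals (100 uM top, half-log dilutions, 0.5% DMSO). APOA5 mRNA induction or loss is measured by qRT-PCR relative to vehicle.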

Read-out in experiment [8]: Apoptosis regulator Bcl-2 (Homo sapiens) (UniProt P10415)
The experiment is described as follows: LTEA_HepaRG_BCL2: Life Technologies and Expression Analysis (LTEA) Assay for Bcl-2 gene using HepaRG (AID 2283475). In outline:
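HepaRG, plated 48 h then switched to serum-free induction medium; dosed 48 h, 8 conc. (max 100 uM, half-log steps), duplicate, 0.5% DMSO. Lysis in RLT, RNA isolated, TaqMan qRT-PCR for BCL2; ACTB/GAPDH/POLR2A normalisation; bidirectional fit vs DMSO.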

Activity calls are given as the source filed them. The calls were made as follows: active = hit-call score of the fitted dose curve at least 0.9, where 1 is the maximum; inactive = score below 0.9.

Apoptosis regulator Bcl-2 (Homo sapiens), sequence (P10415 whole entry, looked up): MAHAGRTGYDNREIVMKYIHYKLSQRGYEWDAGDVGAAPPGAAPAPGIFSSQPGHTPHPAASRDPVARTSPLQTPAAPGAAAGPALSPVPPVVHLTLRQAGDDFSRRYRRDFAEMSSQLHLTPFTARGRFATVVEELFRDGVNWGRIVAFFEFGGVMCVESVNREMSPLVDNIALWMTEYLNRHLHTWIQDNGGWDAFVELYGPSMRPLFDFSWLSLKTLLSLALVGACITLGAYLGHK

For `OC(c1ccc(Cl)cc1)(c1ccc(Cl)cc1)C(Cl)(Cl)Cl`, the outcome (in [1]; in experiment [6]; in the experiment with BCL2L11 (gene 10018)) was inactive. In addition, the AC50 (usually the midpoint of the concentration-response curve, whichever way the signal moves) is 50 µM (active) in experiment [2]; 70.1 µM (active) in [3]; 78.2 µM (active) in experiment [4]; 74 µM (active) in [5]; 4.05 µM (active) in experiment [7]; 86.4 µM (active) in experiment [8].

`CCCN(CC)CC1COC2(CCC(C(C)(C)C)CC2)O1` (stereo unspecified): the compound was called inactive in [1], in [2], in experiment [3], in experiment [4], in experiment [5] and in experiment [6]. The compound was called inactive (in the experiment with BCL2L11 (gene 10018); in [7]; in experiment [8]).

For the compound `COc1cc(Cl)c(OC)cc1Cl`, the call in experiment [1], in experiment [2], in experiment [3], in experiment [4], in experiment [5] and in experiment [6] was inactive. Also, the compound was classed as inactive (in the experiment with BCL2L11 (gene 10018); in [7]; in experiment [8]).

Take `COCC(=O)N(c1c(C)cccc1C)C(C)C(=O)OC` (stereo unspecified): the result in [1], in [2], in [3], in experiment [4], in experiment [5] and in experiment [6] was inactive. The result (with BCL2L11 (gene 10018); in experiment [7]; in experiment [8]) was inactive.

For `CC(C)C1(C)N=C(c2ncccc2C(=O)O)NC1=O` (stereo unspecified), the outcome in experiment [1], in experiment [2], in experiment [3], in [4], in experiment [5] and in experiment [6] was inactive. For the same compound, the call (with BCL2L11 (gene 10018); in [7]; in experiment [8]) was inactive.

`COc1cc(OC)nc(NC(=O)NS(=O)(=O)c2ncccc2OCC(F)(F)F)n1`: the compound was classed as inactive in experiment [1], in experiment [2], in [3], in [4], in [5] and in experiment [6]. The compound was classed as inactive (with BCL2L11 (gene 10018); in experiment [7]; in [8]).

On to `CC(C)Nc1nc(Cl)nc(NC(C)C)n1`, for which the compound was called inactive (in experiment [1]; in experiment [2]; in experiment [3]; in experiment [4]; in experiment [5]; in the experiment with BCL2L11 (gene 10018)). The compound was classed as inactive in experiment [7] and in experiment [8]. In addition, the half-maximal activity concentration (AC50) in experiment [6] is 24.8 µM (active).

For the compound `O=P(O)(O)CCCl`, the result in experiment [1], in experiment [2], in experiment [3], in experiment [4], in experiment [5] and in [6] was inactive. Moreover, the result (with BCL2L11 (gene 10018); in experiment [7]; in experiment [8]) was inactive.

On to `Cc1cc(C)nc(Nc2ccccc2)n1`, for which the outcome in [1], in experiment [2], in experiment [3], in [4], in experiment [5] and in experiment [6] was inactive. The outcome (with BCL2L11 (gene 10018); in experiment [7]; in experiment [8]) was inactive.

As to `CCOc1cc(C(C)(C)C)ccc1C1COC(c2c(F)cccc2F)=N1` (stereo unspecified), the compound was classed as inactive (in experiment [1]; in [2]; in experiment [3]; in [4]; in experiment [5]; with BCL2L11 (gene 10018)). For the same compound, the compound was called inactive in experiment [7] and in [8]. Besides, in experiment [6], the AC50 is 25.7 µM (active).

Take `COCC(C)N(C(=O)CCl)c1c(C)csc1C` (stereo unspecified): the call in [1], in experiment [2], in experiment [3], in experiment [4], in experiment [5] and in [6] was inactive. In addition, the compound was classed as inactive (with BCL2L11 (gene 10018); in experiment [7]; in [8]).

Consider `CO/N=C(/C1=NOCCO1)c1ccccc1Oc1ncnc(Oc2ccccc2Cl)c1F`, for which the AC50 in experiment [1] is 12.5 µM (active); in [2], 15.4 µM (active); in [4], 31.3 µM (active); in experiment [6], 18.2 µM (active); with BCL2L11 (gene 10018), 27.7 µM (active); in [7] it was 23.6 µM (active). Moreover, the concentration at half-maximal activity (AC50) in experiment [8] was 29.7 µM (active). For the same compound, the outcome in experiment [3] and in experiment [5] was inactive.

As to `Cc1c(COC(=O)[C@@H]2[C@H](/C=C(\Cl)C(F)(F)F)C2(C)C)cccc1-c1ccccc1`, the call (in experiment [1]; in experiment [2]; in experiment [3]; in [4]; in experiment [5]; with BCL2L11 (gene 10018)) was inactive. Moreover, the compound was classed as inactive in experiment [7] and in [8]. For the same compound, the AC50 in [6] is 50 µM (active).

Take `CC1(C)CCC(=Cc2ccc(Cl)cc2)C1(O)Cn1cncn1` (stereo unspecified): the AC50 in experiment [1] is 34 µM (active); in experiment [7] it was 49.8 µM (active). For the same compound, the outcome (in [2]; in experiment [3]; in experiment [4]; in experiment [5]; in experiment [6]; in the experiment with BCL2L11 (gene 10018)) was inactive. The compound was called inactive in experiment [8].

With `O=c1n(Cl)c(=O)n(Cl)c(=O)n1Cl`, the compound was called inactive in experiment [1], in experiment [2], in [3], in [4], in [5] and in [6]. The outcome (with BCL2L11 (gene 10018); in [7]; in experiment [8]) was inactive.

As for `CC(C)Oc1cccc(NC(=O)c2ccccc2C(F)(F)F)c1`, the compound was classed as inactive in experiment [1], in experiment [2], in experiment [3], in experiment [4], in experiment [5] and in experiment [6]. The call (with BCL2L11 (gene 10018); in [7]; in experiment [8]) was inactive.

With `COC(=O)N(C(=O)N1CO[C@@]2(C(=O)OC)Cc3cc(Cl)ccc3C2=N1)c1ccc(OC(F)(F)F)cc1`, the compound was classed as inactive in [1], in experiment [3], in experiment [4], in [5], in experiment [7] and in experiment [8]. In addition, the AC50 in experiment [2] was 40 µM (active); in [6] it was 40 µM (active); in the experiment with BCL2L11 (gene 10018), 12.7 µM (active).

`Clc1cccc(C(Cl)(Cl)Cl)n1`: the compound was classed as inactive in experiment [1], in [2], in experiment [3], in experiment [4], in experiment [5] and in experiment [6]. In addition, the call (with BCL2L11 (gene 10018); in experiment [7]; in experiment [8]) was inactive.

On to `CCCCC(C#N)(Cn1cncn1)c1ccc(Cl)cc1` (stereo unspecified), for which the results for the AC50 in [1] and in [6] were 50 µM (active) and 67 µM (active), respectively. In addition, the compound was classed as inactive (in experiment [2]; in [3]; in experiment [4]; in experiment [5]; with BCL2L11 (gene 10018); in experiment [7]). Besides, the call in experiment [8] was inactive.

The values are drawn from PubChem BioAssay (EPA / NIEHS).
